Screening results: PubChem BioAssay, National Center for Advancing Translational Sciences (NCATS)
This is a sample that favours compounds with a hit; in the whole collection about 14% have one here.
HADH2 inh: blocks human hydroxyacyl-CoA dehydrogenase type II. Potency, µM (top dose mostly 57.1 µM), without a hit: at the top dose activity change, negative = inhibition, hits mostly inhibitors. recombinant HADH2, NADH fluorescence, beta-hydroxybutyryl-CoA. AID 886. Q99714. 73,000 tested, 3.4% active; also: potency is read from the fitted curve at half-maximal effect; % is scaled to controls: 0 for no effect and ±100 for the full control effect; nearly all actives have a fitted effect of over 60% in size
Target sequence (Q99714 whole entry, looked up, one chain of several): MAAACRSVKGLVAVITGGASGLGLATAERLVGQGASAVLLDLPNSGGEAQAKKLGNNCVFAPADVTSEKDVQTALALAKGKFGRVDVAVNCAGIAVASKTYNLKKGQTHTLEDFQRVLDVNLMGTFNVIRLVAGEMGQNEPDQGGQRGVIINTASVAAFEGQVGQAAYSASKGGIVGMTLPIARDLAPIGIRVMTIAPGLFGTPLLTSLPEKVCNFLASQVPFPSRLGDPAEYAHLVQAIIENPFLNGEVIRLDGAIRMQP
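Read-out: 360 nm excitation, 450 nm emission, kinetic over 4 min. Conditions: His-tagged human HADH2 20 nM, pH 9.0 Tris with Tween-20, 1 mM NAD+, 90 uM beta-hydroxybutyryl-CoA.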
CRE-bla Fsk: modulators of forskolin-stimulated CRE signaling in CHO cells | CHO CRE-bla reporter (cAMP response element driving beta-lactamase), forskolin EC10, beta-lactamase ratio | Potency, µM (highest dose often 38.2 µM), for the others: top-dose activity change, negative = inhibition, actives largely listed as activators | 71,000 tested, 2.5% active | AID 662; active = well fitted activation curve with a large enough effect in the signal ratio, with a control signal flat, not every such curve was filed as active; inconclusive = small, poorly fitted or top-dose-only effect, or effect the other way, or a change in a side signal; the % refers to the signal ratio; also: potency is read from the fitted curve at half-maximal effect; % of control where 0% means no effect
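CRE-bla CHO reporter cells treated with compound titration plus EC10 NKH 477 (water-soluble forskolin), incubated 3 h at 37 °C; CCF4 loading 2 h at room temperature, 460/530 nm emission ratio read, AC50 values derived for positive or negative modulators.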
HSD17B inh: blocks hydroxysteroid 17-beta dehydrogenase activity; Q99714; recombinant HSD17B10, NADH fluorescence kinetic; 75,000 tested, 7.6% active; Potency, µM (top dose mostly 57.1 µM), inactives show top-dose activity change, negative = inhibition, actives largely listed as inhibitors;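 also: the protocol describes HADH2 (HSD17B10) and not the HSD17B4 of the title; potency is read from the fitted curve at half-maximal effect; % is scaled to controls: 0 for no effect and ±100 for the full control effect; nearly all actives have a fitted effect of over 70% in size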
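Activity followed as NADH fluorescence increase (ex 360, em 450 nm) every 30 seconds for 4 min, using final 90 uM beta-hydroxybutyryl CoA and 1 mM NAD+. Recombinant His-tagged enzyme, 20 nM, pH 9.0 Tris buffer, 15 min compound preincubation.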
AID923: qHTS Assay for Allosteric/Competitive Inhibitors of Caspase-1: Spectroscopic Profiling in AFC Spectral Region. AID 923, 2007. Potency, µM (highest dose often 57.5 µM), for inactives: at the top dose fluorescence increase, hits mostly activators. compound fluorescence, AFC spectral region (405/520 nm). 75,000 tested, 1.1% active; also: potency is read from the fitted curve at half-maximal effect; 0% is about no effect
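Compound autofluorescence profiled at 405 nm ex/520 nm em during kinetic caspase 1 run (50 nM enzyme, 5 uM Ac-WEHD-AFC, HEPES pH 7.5, 10 mM DTT). Titration up to 57 uM; baseline from regression intercept, normalized to AFC standard curve.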
4-MU autofl: 4-MU region autofluorescence; compound autofluorescence, 340/450 nm, 4-MU equivalents; active compounds read high; AID 589; max dye-equivalent concentration, M; 59,000 tested, 11% active; in the data active = max dye-equivalent concentration above about 10 nM; inconclusive = mostly about 1.1 nM to 9.6 nM
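Compounds in 100 mM Tris, pH 8.0, incubated 15 min at room temperature, then fluorescence read at 340 nm excitation/450 nm emission. Signal converted to 4-MU dye-equivalent concentration using an on-plate six-point 4-MU standard curve.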
A350 fluor: A350 region autofluorescence | 59,000 tested, 11% active | Compound autofluorescence, 340/450 nm, Alexa 350 dye-equivalents; active compounds read high | AID 590 | max dye-equivalent concentration, M; in the data active = max dye-equivalent concentration above about 10 nM; inconclusive = mostly about 1.1 nM to 9.6 nM
The depositor's hits bear a star; i = inactive; u = inconclusive; x = not tested or not shown; [ ] = another dose, or the depositor's remark. Unless noted, calls follow the shape of the dose curve; as a rule, active = well fitted curve in the direction sought with a large enough effect; inconclusive = small, poorly fitted or top-dose-only effect, or another doubt; inactive = no such curve, though single readings can be large; an effect the other way counts as inactive or inconclusive.

SMILES | HADH2 inh | CRE-bla Fsk | HSD17B inh | AID923 | 4-MU autofl | A350 fluor
O=C(Nc1cnc2sc3c(n2c1=O)CCCC3)c1ccc(F)cc1 | u | -3% | -3% | -6% | 1.6e-07M* | 1.8e-07M*
CC(C)CC(=O)Nc1ccc2oc(-c3ccncc3)nc2c1 | 15% | 29% | 13µM* | 6% | 2.2e-08M* | 3e-08M*
O=C(OCCCCN1C(=O)c2ccccc2C1=O)c1n[nH]c2ccccc12 | u | 8% | u | 0% | 3.2e-06M* | 2.9e-06M*
COc1c(Cl)ccc(Cl)c1C(=O)O | x | x | u | 0% | x | x
COc1ccc(CN(C(=O)c2snc(C(N)=O)c2N)C(C(=O)NC(C)(C)C)c2ccco2)cc1 (centres undefined) | 3% | -6% | -28% | 2% | 1.6e-07M* | 2.3e-07M*
c1nc(NC2CCCCCC2)c2[nH]cnc2n1 | u | -5% | 32µM* | -2% | x | x
COc1ccc2cc(CN(CC3COCCO3)S(=O)(=O)c3ccccc3)c(=O)[nH]c2c1 (centres undefined) | 128% | -5% | -63% | -2% | i | i
CCOCCN1CCN(c2c3c(nc4cc(-c5ccc(F)cc5)nn24)CCC3)CC1 | 1% | 11% | 2% | -1% | 1e-08M* | 1.1e-08M*
N#Cc1ccc(CN2CCCC3(CCN(S(=O)(=O)c4ccccc4)CC3)C2)cc1 | -1% | -3% | 0% | 1% | i | i
OCCN[C@@H]1c2cc(Cl)ccc2-c2c(Cl)cc(Cl)cc21 | 1%[11.4 µM] | -4%[7.6 µM] | 7%[11.4 µM] | 2%[11.5 µM] | i | i
CC(C)[C@@H](CC(=O)N[C@@H]1CCCC[C@H]1C(=O)N[C@H](CC(=O)N[C@@H](CCC(=O)O)CC(=O)O)Cc1c[nH]c2ccccc12)NC(=O)C[C@H](Cc1c[nH]c2ccccc12)NC(=O)[C@@H]1CNCC[C@H]1N | -4% | -10% | x | x | x | x
Cc1cc(C)c(-c2cc(C(F)(F)F)no2)c(=O)[nH]1 | -26% | 7% | 20µM* | 0% | 4.5e-08M* | 3.3e-08M*
O=C(CSc1nnc(-c2ccncc2)n1-c1ccc(Cl)cc1)N1CCOCC1 | 7% | 9% | -2% | 0% | 1.2e-08M* | 1.2e-08M*
O=C(CSc1n[nH]c(-c2ccc(S(=O)(=O)NC3CCCCC3)cc2)n1)N1CCCC1 | 25µM* | -5% | 25µM* | 0% | i | u
COc1ccc2c(c1)O[C@H](c1cccc(C(F)(F)F)c1)[C@@H](O)C2=O | 8%[11.4 µM] | x | 5%[11.4 µM] | -1%[11.5 µM] | x | x
CC(=O)COc1cc(C)cc2oc(=O)c(C)c(C)c12 | 136% | 15% | 25µM* | 2% | 3.2e-08M* | 3.6e-08M*
CCCOc1cccc(C(=O)Nc2cccnc2)c1 | 8%[11.4 µM] | 16%[7.6 µM] | -2% | -1% | x | x
O=C(NC1(C(F)(F)F)NC(=O)N(C2CCCC2)C1=O)C1CC1 (centres undefined) | 0% | u | 2% | 1% | i | i
CC(C)(Oc1ccc(-c2cccc3ccccc23)cc1)C(=O)O | 15%[11.4 µM] | -13%[7.6 µM] | 2%[11.4 µM] | 4%[11.5 µM] | i | i
O=S(=O)(Cc1ccccc1)N1CCN(Cc2ccc3c(c2)OCO3)CC1 | 7% | -6% | -7% | -1% | x | x
CN1CCN(Cc2c(O)ccc3c(=O)c(Oc4ccccc4Cl)c(C(F)(F)F)oc23)CC1 | -17% | -8% | u | 18% | x | x
Cc1cc(N2C(=O)C(O)=C(C(=O)c3ccc(C)o3)C2c2cccs2)no1 (centres undefined) | u | 9% | -23% | 3% | i | u
CCN(C1CCCCC1)S(=O)(=O)c1ccc(C(=O)O)cc1 | 3% | -3% | 8% | 1% | i | i
CC(C)NC(=O)c1cc2c(-c3ccc(Cl)cc3)nn(C)c2s1 | 8% | 12% | 7.9µM* | -1% | x | x
C=Cc1ccccc1Cl | -5% | -5% | -2% | 3% | x | x
SMILES | HADH2 inh | CRE-bla Fsk | HSD17B inh | AID923 | 4-MU autofl | A350 fluor
CC(=O)C(C)Oc1cc(C)cc2oc(=O)c(C)c(C)c12 (centres undefined) | 32µM* | 23% | 10µM* | 0% | 1.5e-08M* | 1.9e-08M*
CCN(CC)CCCCn1c(-c2ccccc2)nc2c(N(CCOC)CCOC)nc(C)nc21 | u | 15% | 25µM* | 0% | x | x
O=C(NC1CCCc2ccccc21)C1CCC(CNc2c(N3CCOCC3)c(=O)c2=O)CC1 (centres undefined) | -19% | -12% | 2% | 2% | x | x
CC(C)=CCC1(CC=C(C)C)C(=O)C(C(=O)c2ccccc2)=C2OC(C)(C)CCC2(CC=C(C)C)C1=O (centres undefined) | 3%[11.4 µM] | x | 1%[11.4 µM] | 0%[11.5 µM] | x | x
Cc1sc2nc(CSc3nnc(Cc4cccs4)n3C3CCCCC3)[nH]c(=O)c2c1C | u | u | -20% | 5% | i | i
CC(=O)Nc1nc2c(c3c1c(=O)oc1ccccc13)CC(C)CC2 (centres undefined) | u | u | -2% | 2% | 2.3e-07M* | 2.3e-07M*
CC1(C)Cc2ccccc2-c2nc(NCCCO)n(-c3ccccc3)c(=O)c21 | i[11.4 µM] | u | 25µM* | -2% | x | x
Nc1nc(N)c(N=Nc2ccc(C(=O)O)c(O)c2)c(N)n1 | u | u | -28%[11.4 µM] | 4%[11.5 µM] | u | u
COc1c2occc2c(OC)c2c(=O)cc(C)oc12 | 6%[25.6 µM] | 7.9µM* | 6% | -1% | i | i
CCc1cccc(CC)c1NC(=O)CN(CC(=O)O)CC(=O)O | -4%[25.6 µM] | -4%[17.1 µM] | 1%[25.6 µM] | 1%[25.7 µM] | 8.8e-08M* | 1.1e-07M*
COc1ccc(Br)cc1C(=O)Nc1cccc(NC(=O)c2ccco2)c1 | -14%[11.4 µM] | u | u | 1% | x | x
CC1(C)Cc2nc3sc4c(=O)[nH]cnc4c3cc2CS1 | -12% | 29% | 25µM* | 0% | u | u
O=C1NC(=O)C(c2ccccc2[N+](=O)[O-])=C1Nc1ccc(O)c(Cl)c1 | 0.2µM* | u | 13µM* | -4% | u | u
CC(C)C[C@@H](CC(=O)N[C@@H](CCC(=O)O)CC(=O)O)NC(=O)[C@@H]1CCCC[C@H]1NC(=O)C[C@H](CCCN)NC(=O)C[C@H](Cc1c[nH]c2ccccc12)NC(=O)[C@@H]1CNCC[C@H]1N | 9% | -14% | x | x | x | x
C=Cc1ccccn1 | 5% | -8% | -1% | -1% | x | x
NC(=O)c1cnccn1 | -22% | -1% | 5% | 4% | i | i
Cc1ccc(C(C(=O)NC2CCCCC2)N(Cc2cccnc2)C(=O)C2COc3ccccc3O2)o1 (centres undefined) | 2% | -6% | 10% | 2% | i | i
